# Source: PubChem BioAssay AID504332 (National Center for Advancing Translational Sciences (NCATS), 2011)
# The campaign covered roughly 350,000 compounds. About 31,000 (8.9%) were called active. Inconclusive results (about 15%) are left out. Many of the other results were omitted from the sample, so actives are more common in it than they were. Unmarked numbers belong to inactive results. The call rests on the fitted dose curve; in most records, active means well fitted inhibition curve with a large enough effect; inconclusive means small, poorly fitted or top-dose-only effect; inactive means no such curve, though single readings can be large or run the other way.
# Target: Histone-lysine N-methyltransferase EHMT2 (Homo sapiens) (UniProt Q96KQ7)
# Sequence (Q96KQ7 913-1193 limits assumed): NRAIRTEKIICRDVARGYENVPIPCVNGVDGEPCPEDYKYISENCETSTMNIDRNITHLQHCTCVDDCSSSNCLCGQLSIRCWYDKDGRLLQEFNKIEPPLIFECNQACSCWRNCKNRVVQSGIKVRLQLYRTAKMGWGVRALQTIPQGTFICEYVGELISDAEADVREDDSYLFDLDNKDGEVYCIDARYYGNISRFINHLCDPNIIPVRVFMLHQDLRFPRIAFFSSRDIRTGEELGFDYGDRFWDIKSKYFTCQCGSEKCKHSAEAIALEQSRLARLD
# Assay: qHTS Assay for Inhibitors of Histone Lysine Methyltransferase G9a; further: nearly all actives have a fitted effect of over 75% in size
# Details: G9a H3K9 monomethylation, AlphaScreen, 2 h; series mostly up to 59 µM; activity, negative = inhibition: at the top concentration
# In short: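 Compounds were preincubated with 20 nM G9a for 15 min, after which biotinylated H3K9 peptide (500 nM) and SAM (20 uM) started a 2 h room-temperature reaction. Monomethylated product was quantified by antibody-based AlphaScreen chemiluminescence.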
# On the % scale 0 is the no-effect control and ±100 the full control effect; potency means the concentration at half of the fitted maximal effect.
SMILES,"activity, negative = inhibition",Potency
CC(C)c1ccc(NC(=O)COC(=O)c2ccc(CN3CCCC3=O)cc2)cc1,-8.03% [at 12.7 µM],–
CCN1C(=O)/C(=C2/Sc3ccccc3N2CCCS(=O)(=O)O)SC1=S,–,39.8 µM (active)
Cc1csc2nc(COC(=O)c3ccc(NC(=O)COc4ccccc4F)cc3)cc(=O)n12,6.31% [at 12.7 µM],–
CCCCC[C@H]1CN(C2CCCCC2)C(=O)[C@@H]1CC(=O)NCc1ccc(OC)cc1,-11.2% [at 102 µM],–
COc1ncnc2c1N=C1CC(C)(C)CC(N)=C1S2,–,3.16 µM (active)
O=C(CN1CCc2ccccc2C1)Nc1cccc(S(=O)(=O)N2CCOCC2)c1,15.7% [at 12.7 µM],–
COc1cccc(N2C(=O)CN(Cc3ccccc3)C2=S)c1,23.1% [at 102 µM],–
CCCn1c(N)c(N(CCOC)C(=O)C2CCCC2)c(=O)[nH]c1=O,15% [at 2.33 µM],–
Cc1ccc(C)c(OCCC(=O)OCC(=O)NC(=O)NCc2ccccc2)c1,-14% [at 102 µM],–
O=C(COC(=O)CCc1nc2ccccc2c(=O)[nH]1)Nc1ccc(N2CCOCC2)cc1,–,50.1 µM (active)
COc1ccc(S(=O)(=O)NCCCCOc2ccc(Cl)cc2)cc1,21.3% [at 2.33 µM],–
COc1ccccc1OCc1nc2ccccc2s1,17.1% [at 12.7 µM],–
COc1ccc(Cl)cc1NC(=O)CN(C)C(=O)CNC(=O)C12CC3CC(CC(C3)C1)C2,7.61% [at 12.7 µM],–
CCOC(=O)c1c(-n2cnnn2)sc(C)c1C,–,8.91 µM (active)
COC(=O)c1ccc(NC(=O)c2cnn(-c3ccc(Cl)cc3)c2C2CCN(C(=O)OC(C)(C)C)CC2)cc1,-29.6%,–
CC1(C)CC(=O)c2cnc3nc4ccccc4n3c2C1,–,17.8 µM (active)
CCCCCn1c(SCCC(C)C)nc2c1c(=O)[nH]c(=O)n2C,–,10 µM (active)
COc1ccc(N2C(=O)C3CCCN3C2c2cccs2)cc1 (stereo not given),14.2% [at 102 µM],–
COc1ccc(CNC(=O)CNC(=O)c2sc3ccccc3c2Cl)cc1OC,-4.28% [at 102 µM],–
COc1cc2c(cc1OC)C(COc1ccc(F)cc1)N(C(=O)c1ccccc1F)CC2 (stereo not given),-0.587%,–
S=c1ccc2ccccc2[nH]1,–,4.47 µM (active)
COc1ccc([C@@H]2[C@@H]3C(=O)N(C(C)(C)C)C(=O)[C@@H]3[C@]3(Cc4ccccc4)C(=O)N(c4cccc(Br)c4)C(=O)N23)cc1,-84.6% [at 2.33 µM],–
O=C(COc1ccccc1Cl)N1N=C(c2cccs2)CC1c1ccco1 (stereo not given),-17.2% [at 12.7 µM],–
CC1CCC(CN2CCN=C2N(C)C)CC1 (stereo not given),11.1% [at 12.7 µM],–
CCc1nccn1S(=O)(=O)c1cc(Br)ccc1Br,4.79%,–
CCNC(=O)c1cccc(NC(=O)C2CC(=O)N(CCc3ccccc3)C2)c1 (stereo not given),8.14% [at 0.501 µM],–
O=C(O)c1ccccc1-c1ccccc1C(=O)Nc1nccs1,2.15%,–
Cc1ccc(NC(=O)CSc2nc3c([nH]c4ccccc43)c(=O)n2-c2ccccc2)c(C)c1,11.1%,–
O=C(Nc1ccc(C(=O)OCc2cc(=O)n3nc(C4CC4)sc3n2)cc1)c1ccc(F)cc1,7.88% [at 12.7 µM],–
Cc1ccccc1C(=O)NCCN=C1NS(=O)(=O)c2ccccc21,-41.3% [at 102 µM],–
